# Bioassay records: PubChem BioAssay, The Scripps Research Institute Molecular Screening Center
# Many of the other results were omitted from the sample, so hits are more common in it than they were.
# SF1 inhibitor = inhibitors of human nuclear receptor SF-1. Q13285. CHO-K1 Gal4-SF-1 LBD luciferase reporter. inhibition, % at 10 µM. 0.55% of 65,000 active;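 active means inhibition above the mean inhibition of all tested compounds plus 3 SD, cut at about 48% in these data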;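 further: 0% = SF-1 transfected cells with DMSO and 100% = mock-transfected cells lacking SF-1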
# Target sequence (Q13285 whole entry, looked up, the tested form may be a part): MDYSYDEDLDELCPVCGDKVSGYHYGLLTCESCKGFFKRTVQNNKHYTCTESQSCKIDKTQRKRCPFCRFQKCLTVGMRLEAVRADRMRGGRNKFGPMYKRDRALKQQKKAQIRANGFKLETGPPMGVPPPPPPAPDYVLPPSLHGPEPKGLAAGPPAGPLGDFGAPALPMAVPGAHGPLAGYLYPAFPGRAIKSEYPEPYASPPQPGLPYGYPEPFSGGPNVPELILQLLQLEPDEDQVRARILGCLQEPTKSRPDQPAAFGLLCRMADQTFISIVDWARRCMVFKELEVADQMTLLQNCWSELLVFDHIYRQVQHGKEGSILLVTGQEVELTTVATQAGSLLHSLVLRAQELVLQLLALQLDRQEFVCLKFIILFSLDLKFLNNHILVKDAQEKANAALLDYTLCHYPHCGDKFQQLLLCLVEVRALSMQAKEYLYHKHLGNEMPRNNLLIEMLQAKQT
# An asterisk follows results filed as active.
SMILES,SF1 inhibitor
O=C(Nc1nc(-c2ccccn2)cs1)c1ccc(S(=O)(=O)N2CCCCC2)cc1,64*
O=C(Nc1ccc(F)cc1)c1cccc2c1C(=O)N(Cc1ccccn1)C2,-12
O=C(c1cc(-c2cccc(O)c2)on1)N1CCN(C(c2ccccc2)c2ccccc2)CC1,5
O=C(CCC1(C(=O)O)CCC(=O)NC1)NCc1ccccc1 (centres undefined),-20
Cc1cccc(-n2ncc3c(NCCCO)ncnc32)c1,-67
COc1cc(C2Nc3cccc4cccc(c34)N2)cc(OC)c1OC(C)=O,82*
CC1CCc2nc(NC(=O)Cc3cccs3)sc2C1 (centres undefined),-63
COc1ccc(Nc2ncc3c(n2)CC(c2ccc(OC)cc2)CC3=O)cc1 (centres undefined),10
Cc1ccc(OCCSc2nnc(-c3ccncc3)n2C)cc1,6
Cc1ccccc1-c1nnc(-c2ccc(Br)cc2)o1,-77
CCOC(=O)C(C(=O)OCC)C(=O)c1cc(OC)c(OC)c(OC)c1,-1
CC(C)c1nc2oc3c(N4CCNCC4)ncnc3c2c2c1CCC2,-15
